Source: PubChem BioAssay (ICCB-Longwood Screening Facility, Harvard Medical School)
In the library only some 0.68% were active in any assay of this set; here they are far more common.
ugtP null kill: growth inhibition of S. aureus ugtP deletion strain | S. aureus RN4220 ugtP deletion, OD600 growth, 16 h | growth inhibition, % (test concentration not listed) | 330,000 tested, 0.54% active; in the data active = growth inhibition above about 68%
Sa RN4220 lethal: S. aureus RN4220 growth inhibition; inhibition, % (no concentration beside the values); 330,000 tested, 0.33% active; AID 1259311; OD600, 16 h; in the data active = inhibition above about 85%
Mtb hypoxia rep: reduces hypoxia-regulated biosensor signal in M. tuberculosis; fluorescence inhibition, % (concentration not given with the values); M. tuberculosis hypoxia-regulated fluorescent reporter, fluorescence; AID 1159583; 300,000 tested, 0.1% active; in the data active = fluorescence inhibition mostly above about 23%, no sharp cut-off; inactive = mostly below about 17%
A number is an active result; – = inactive; · = no result given.

SMILES	ugtP null kill	Sa RN4220 lethal	Mtb hypoxia rep
COc1ccc(C=Cc2c(-c3ccc(OC)cc3)sc3ccc(N4CCOCC4)cc23)cc1	–	–	–
CC(C)C1NC(=O)c2cc([N+](=O)[O-])cc(I)c2NCCCC(C(N)=O)NC(=O)C(CO)NC1=O (stereo not given)	–	–	–
CCC(C)C(CNC(C)CNC)NCCC(c1ccccc1)c1ccccc1 (stereo not given)	–	–	–
C=C(C)CNC(=S)NNC(=O)CCn1c2ccc(Cl)cc2c2cc(Cl)ccc21	–	92.6	–
Cc1cc([N+](=O)[O-])c(C)cc1-c1ccc(C=NNC(=O)Cn2nnnc2N)o1	–	–	–
CCOc1ncccc1C(=O)Nc1cc2c(cc1Br)OCCO2	–	–	36
O=C(OCC(=O)c1c[nH]c2ccccc12)c1ccc([N+](=O)[O-])s1	100.5	–	–
CC(O)C1CNCCN1CCc1cccc2ccccc12 (stereo not given)	–	–	–
C=CCOC(=O)C1=CC(c2ccccc2)CC(OCc2ccc(CO)cc2)O1 (stereo not given)	–	–	–
Cc1nn(-c2ccccc2)c2c1C1(C(=O)N(C)c3ccccc31)C(C#N)=C(N)O2 (stereo not given)	–	–	–
CCn1c(=O)c(C(=O)NNS(=O)(=O)c2ccc(NC(=O)OC)cc2)c(O)c2ccccc21	–	–	–
COc1ccccc1C(=O)Nc1ccc(C)cc1C(=O)c1ccccc1	93	–	–
COC(=O)C1=C(C)N(c2ccc(C)c(C)c2)/C(=C/c2ccc(O)cc2)C1=O	91	93	–
CCCCCCCC[n+]1cccc2c3ccccc3ccc21	101	100	–
CCOc1ccc(NCc2ccccc2OCc2cccc(F)c2)cc1	92.1	–	–
COc1ccc(C(=O)c2ccc(Br)cc2)c2ccccc12	–	–	–
CC=CC(=O)N1CC2(CC(c3cccc(NC(=O)CC)c3)=NO2)CC1C(N)=O (stereo not given)	–	–	–
CCCCCCn1c(=O)c(C(=O)Nc2cnccn2)c(O)c2ccccc21	92.1	–	·
O=C(C=Cc1cccc([N+](=O)[O-])c1)c1ccc([N+](=O)[O-])o1	99.8	100.4	·
Cc1ccc(OCCCC(=O)Nc2ccc(S(=O)(=O)N3CCOCC3)cc2)cc1	–	–	30
COc1ccc(Cl)cc1C(=O)NNC(=S)NC(=O)c1cc(-c2ccc(Cl)cc2)nc2ccccc12	–	114.8	·
CC(=O)N(N=Cc1ccc([N+](=O)[O-])o1)c1nc2ccccc2c(=O)n1-c1ccccc1	–	–	–
CCOc1ncccc1C(=O)Nc1ccccc1C(=O)NCc1ccc2c(c1)OCO2	–	–	–
O=c1c2c(-c3ccc([N+](=O)[O-])cc3)csc2nc2n1CCC2	–	–	36
COc1ccc(/C=C/C(=O)OCC(=O)NC2CC2)c(OC)c1	–	–	–
SMILES	ugtP null kill	Sa RN4220 lethal	Mtb hypoxia rep
COc1ccc(CNC(=O)c2c(C)oc3c2C(=O)c2ccccc2C3=O)cc1	–	–	–
O=c1c2ccccc2nc(/C=C/c2ccccc2)n1-c1ccc(O)cc1	–	–	–
O=C(NC(=S)Nc1nc2c(s1)CCCC2)c1ccc(C(=O)c2ccccc2)cc1	–	–	–
COc1ccc(C2C(=C(O)c3ccccc3)C(=O)C(=O)N2c2ccccn2)cc1OC (stereo not given)	–	–	–
CC1CCc2c(sc(NC(=O)CSc3ncn[nH]3)c2C#N)C1 (stereo not given)	–	–	–
COc1ccccc1-n1c(/C=C/c2ccc(O)cc2)nc2ccccc2c1=O	–	–	–
O=C(CC1CC=CCC(Cc2ccc(F)cc2)C(=O)OCC(Cc2c[nH]c3ccccc23)NC1=O)NCCO (stereo not given)	–	–	–
COc1cc2c(cc1OC)C1Cc3cc4c(cc3C(C2)N1C)OCO4 (stereo not given)	–	–	–
COC(=O)C1=C(C)N(Cc2ccccc2)C(=O)NC1c1cccs1 (stereo not given)	–	–	–
CCCCn1c(=O)[nH]c(=O)c2c1nc(-c1ccc(CC)c([N+](=O)[O-])c1)n2C	–	–	–
COc1cccc(-c2ccc(C#N)c(SCC(=O)NCCc3cccc(Cl)c3)n2)c1	85	–	–
Cc1ccc(C(=O)NC(=S)Nc2ccc(N3CCN(C(=O)c4ccco4)CC3)cc2)cc1	91	–	–
COc1ccc(-c2sc3ccc(OC)cc3c2-c2ccc(O)cc2)cc1	100	–	–
CC=CC(=O)Nc1cccc(C2=NOC3(C2)CC(C(N)=O)N(C(=O)COc2ccc(Cl)cc2)C3)c1 (stereo not given)	–	–	–
COc1ccc(C2C=CCN(Cc3ccc(N(C)C)cc3)C(C)C(=O)N2Cc2ccc(F)cc2)cc1 (stereo not given)	–	–	–
Cc1nnc(C)n1N=Cc1ccc2c(c1)OCCO2	–	–	–
CC(=O)N1C(C)C=C[C@]1(Cc1ccccc1)C(=O)NCCN1CCOCC1 (stereo not given in full)	–	–	–
CSc1nc2cc(Oc3cccc(Cl)c3Cl)c(Cl)cc2[nH]1	97.2	99.8	–
COc1ccc(-c2csc3ncnc(N4CCN(S(=O)(=O)c5cccc(Br)c5)CC4)c23)cc1	–	–	–
CC(OC(=O)NCc1ccc(C(F)(F)F)cc1)C1O[C@@]2(C)CCCC1O2 (stereo not given in full)	–	–	–
COC(=O)[C@@]1(Cc2ccc(OC)cc2)C2c3cc(C(=O)N4CCCC4)n(Cc4c(CO)[nH]cc(C)c4=O)c3CC2CN1C(=O)c1ccccc1 (stereo not given in full)	–	–	–
O=C(/C=C/c1ccc2c(c1)OCO2)N1CCOCC1	–	–	·
COc1ccc(-c2ccc(C#N)c(SCC(=O)NCCc3ccccc3)n2)cc1OC	–	–	–
CCOC1OC(C(=O)Nc2ccccc2)=CC(C)C1CCCO (stereo not given)	–	–	–
C#CCNC(=O)C1=CC(c2cn(C(C)=O)c3ccccc23)CC(OCc2ccc(CO)cc2)O1 (stereo not given)	–	–	–
O=C(NC(=S)Nc1ccc(S(=O)(=O)N2CCCCC2)cc1)c1ccccc1	86	–	·
Cc1ccc(S(=O)(=O)N2C(c3ccc(Cl)c(Cl)c3)CC=C(C(=O)O)C2c2cccc(Cl)c2)cc1 (stereo not given)	100	88	–
O=Cc1c(N2CCSCC2)nc2ccccn2c1=O	–	–	40.2
COc1nc(Cl)cn(-c2ccc(C)cc2)c1=O	–	–	–
